From PubChem BioAssay (NCATS)
Results filed as inconclusive are left out. Active and inactive are the calls of the source. Calls follow the shape of the dose curve; as a rule, active = well fitted inhibition curve with a large enough effect; inconclusive = small, poorly fitted or top-dose-only effect; inactive = flat fitted curve, though single readings scatter.

assay: qHTS for Inhibitors of Plasmodium falciparum (DD2) proliferation (AID 504314); settings: P. falciparum Dd2 in erythrocytes, SYBR Green growth, 72 h; series mostly up to 6.11 µM; activity, negative = inhibition: at the top concentration
Excerpt: Plasmodium falciparum is a virulent malarial parasite that kills 1-2 million people worldwide each year. Malaria not only inflicts tremendous suffering and morbidity on the human population, but has dramatically influenced the course of civilization with profound sociological and economic implications (Shah, S. 2010). Transmitted by mosquitoes, the sporozoite form of the parasite enters the blood stream to infect hepatocytes, where they become merozoites that infect red blood cells (erythrocytes). Within erythrocytes, merozoites begin a […] cycle of growth and division, after which the parasite is released to infect new red blood cells. Gametocytes, which form within erythrocytes as well, circulate in the bloodstream and are ingested by the mosquito, thereby completing the life cycle (see CDC website). To profile malarial lines for differential chemical responses and to identify inhibitors of malarial growth, an assay that measures P. falciparum growth and replication within erythrocytes was employed. This assay uses a DNA binding fluorescent dye (SYBR Green) to detect parasite DNA following cell lysis. Because mature erythrocytes lack DNA, only Plasmodium-derived DNA is detected. The P. falciparum line cp250, derived from a malarial isolate from Cambodia, (Mu, J., et al. 2010) was added to the panel of lines, Dd2, HB3, 7G8 and GB4 in this study.
Laboratory of Assay Development and Screening Technology [ADST] and NIH Chemical Genomics Center [NCGC]
Boston University, Chemistry Department, Center for Chemical Methodology and Library Development [CMLD-BU]
NIH National Institute of Allergy and Infectious Diseases [NIAID]
ADST Assay Protocol Summary:
The 1536-well SYBR Green viability assay was based on the method of Bennett et al (2004) and described previously in 1536-well format (Yuan J., et al. 2009). For screening 3 ul culture medium was dispensed into 1536 well black clear bottom plates (Aurora Biotechnologies) using a Multidrop Combi (Thermo Fisher Scientific Inc.), 23 nL compounds in DMSO were added by a pin transfer (Cleveland, P.H. and Koutz, P.J, 2005) using a pin tool-based delivery system (Kalypsys), and 5 ul of erythrocytes infected with P. falciparum one of five lines (cp250, Dd2, HB3, 7G8 or GB4, 0.3% parasitemia, 2.5% hematocrit final concentration) were added. The plates were incubated at 37C in a humidified incubator in 5% CO2 for 72 h, and 2 ul lysis buffer (20 mM Tris HCl, 10 mM EDTA, 0.16% saponin, 1.6% triton X, 10X SYBR Green I (supplied as 10,000X final concentration by Invitrogen) was added to each well. The plates were mixed for 25 sec with gentle shaking and incubated overnight at room temperature in the dark. The following morning, fluorescence intensity at 485(14) nm excitation and 535(25) nm emission wavelengths was measured on an EnVision (Perkin Elmer) plate reader. Plate reads were normalized relative to the control inhibitor (0.29 uM artemisinin) and vehicle (DMSO) wells present on each plate and then corrected by an algorithm using vehicle-only control plates at the beginning and end of the compound plate stack.
Shah, S. (2010). The Fever: how malaria has ruled humankind for 500,000 years. New York, Sarah Crichton Books.
CDC web site, http://www.cdc.gov/malaria/about/biology/index.html
Mu, J., Myers, R.A., Jiang, H., Liu, S., Ricklefs, S., Waisberg, M., Chotivanich, K., Wilairatana, P., Krudsood, S., White, N.J., et Plasmodium falciparum genome-wide scans for positive selection, recombination hot spots and resistance to antimalarial drugs Nature Genetics 2010, 42, pp 268-271
Bennett TN, Paguio, M., Gligorijevic, B., Seudieu, C., Kosar, A. D., Davidson, E., and Roepe, P. D. Novel, rapid, and inexpensive cell-based quantification of antimalarial drug efficacy Antimicrobial Agents Chemother. 2004, 48(5): pp 1807-10
Yuan J, Johnson RL, Huang RL, Wichterman J, Jiang HY, Hayton K, Fidock DA, Wellems TE, Inglese J, Austin CP, Su XZ. […]

activity, negative = inhibition, inactive:
CC(C)[C@@H](OCc1ccccc1)[C@H](C)C=NOC[C@@H](C)[C@H](OCc1ccccc1)C(C)C -15.6%
COC(=O)N1C(C)=Cc2ccccc2C1CC(C)=CC(C)=O (stereo not given) -6.23%
C=CCN1C=C2C(=O)C(C)(OC(=O)c3ccco3)C(=O)C(C=C)=C2C=C1C1CC1 (stereo not given) 2.08% [at 1.12 µM]
COC(=O)[C@H](COC(C)(C)C)NC(=O)O[C@@H]1C(=O)c2cc(Br)ccc2O[C@H]1c1ccc2c(c1)OCO2 -9.8%
C=CCOC(=O)N[C@H](c1ccc(-c2ccccc2)cc1)[C@H](C)C=CCC(=O)OC -1.88%
CCN(CCNC(=O)[C@H]1C=C(OC)C(=O)C[C@H](c2ccccc2)[C@@H]1C)C(C)=O -4.6%
CCC(=O)OC1(C)C(=O)C=C2C=C(c3ccsc3)OC=C2C1=O (stereo not given) -2.25%
COC(=O)C1=C(C)N(Cc2ccccc2)C(=S)NC1CCc1ccccc1 (stereo not given) -8.92%
CC(=O)OC[C@H]1O[C@H](CC=NOC[C@@H](O)COCc2ccco2)C=C[C@H]1OC(C)=O 0.119%
COC[C@@H](O)[C@H]1OCc2ccccc2[C@H]1C=Cc1ccccc1 -8.3%
C=CCNC(=O)[C@H]1C=C(OC)C(=O)C[C@H]2c3ccccc3C[C@]12C -5.48%
C=CCN1C(=O)CC[C@@]23C1=NC(C(=O)OC)=C(C(=O)OC)[C@@H]2N(CC#CC)c1ccccc13 -12%
CCN1C(=O)N(S(=O)(=O)c2ccc(C)cc2)C(c2ccccc2)C(C(=O)OC)=C1C (stereo not given) -9.94%
C=CC(=O)N1C(=O)c2ccccc2S1(=O)=O -11%
COc1ccc2c(c1)O[C@@H](c1ccc3c(c1)OCO3)[C@H](OC(=O)N[C@H](C)C1CCCCC1)C2=O -5.7%
CC1(C)OCC([C@H](O)C2=CCCCC2=O)CO1 -9.79%
COC(=O)CC=C[C@@H](C)[C@@H](COc1ccccc1Br)OC 1.18%
COC1=CC2C(=O)C(C1=O)C1c3ccccc3CC21 (stereo not given) 2.16%
C[C@@H]1C=CCCO[C@]12C(=O)N(Cc1ccccc1C(F)(F)F)c1ccccc12 -9.7%
CCN1C(=NCCc2cccnc2)N[C@H](CCc2ccccc2)[C@H](C(=O)OC)[C@H]1C -7.12%
COc1ccc2c(c1)C(=O)[C@@H](OC(=O)NS(=O)(=O)c1ccc(F)cc1)[C@H](c1ccc(OC)c(Br)c1)O2 -15%
COc1ccc(COC(=O)NN=C2C[C@@H](O)[C@@H](O)[C@@H]3[C@H]4C(=O)N(Cc5ccc6c(c5)OCO6)C(=O)[C@@H]4CC[C@H]23)cc1 -8.26%
COC(=O)C[C@H]1c2ccccc2[C@@H]2C(=C[C@@H](C)[C@H]3C(=O)NC(=O)[C@H]32)N1C(=O)OC -2.18%
C(#C[C@@H]1C=C[C@H]2OC(c3ccccc3)OC[C@H]2O1)c1ccccc1 (stereo not given in full) -1.79%
COC(=O)C1=C(C)N(CC2CC2)C(=NCCc2cccnc2)NC1c1ccccc1 (stereo not given) -12%
CCN1C(N(C)CCOC)=NC(c2cccc(F)c2)C(C(=O)OC)=C1C (stereo not given) 0.605%
CC[C@H](C)[C@@H](NC(=O)O[C@@H]1C(=O)c2ccc(OC)cc2O[C@H]1c1ccc2c(c1)OCO2)C(=O)OC -5.42%
COC(=O)C1=C(C)N(Cc2ccccc2)C(=O)NC1c1cccc(C(F)(F)F)c1 (stereo not given) -9.23%
C=C(C)CO[C@H]1C=C[C@@H](c2ccccc2)O[C@H]1CO 3.5%
C#CCCCON=C1C[C@@H](O)[C@H](O)[C@H]2[C@@H]3C(=O)N(C[C@@H]4CCCO4)C(=O)[C@@H]3CC[C@H]12 -4.82%
C=CCOC(=O)N[C@H](c1cccc(C(F)(F)F)c1)C(C(C)=O)C(C)=O 2.04%
COC(=O)c1c(C(=O)OC)c2c3cc(OC)c(OC)cc3ccn2c1C(=O)OC -0.122%
C=CCN=C1N[C@@H](c2ccccc2)[C@H](C(=O)OC)[C@@H](C)N1CC 0.975%
CCC(=O)C[C@@H](NC(=O)OC)c1ccccc1 -0.332%
C=CCCCC=C(C)[C@H](OCc1ccc(OC)cc1)[C@H](CCC=C(C)C(N)=O)OC -9.21%

Potency, inactive:
COC(=O)CCC(=O)OC1(C)C(=O)C=C2C=C(C3CC3)N(Cc3ccc(OC)cc3)C=C2C1=O (stereo not given)
COC(=O)N1C(c2ccccc2)=Cc2ccccc2C1C1(C(=O)OC)CCCC1=O (stereo not given)
C(=Cc1nc(-c2ccccc2)oc1Nc1ccc2ccccc2c1)c1ccccc1
C[C@H]1Cc2c(-c3ccccc3)nc3c(c2CO1)CN(C(=O)Cc1cccs1)CC3
CC1(OC(=O)c2ccc(Cl)nc2)C(=O)C=C2C=C3CCCN3C=C2C1=O (stereo not given)
